Experimental data as given in PubChem BioAssay AID1159580 (chemical genetic matrix, 2015).
Screen size: about 5,500 compounds; about 2,000 (36%) were called active. Inconclusive results (about 18%) are left out. The list shows a part of the results. Unmarked numbers belong to inactive results. Rule as the data show it: active = normalized growth mostly below about 0.91 (no sharp cut-off); inconclusive = no clear call, values can overlap the other calls; inactive = mostly above about 0.92.

Assay: chemical genetic growth profiling, strain panel (AID 1159580);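 also: tested at 20 µM; growth read once vehicle control cultures reached saturation at 30 °C; 1 = growth at the plate median or of vehicle wells; lower values mean less growth of the strain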
Conditions: S. cerevisiae deletion strains, growth OD
[1] = locus YER002W, strain NOP16, active compounds read low
[2] = locus YNL175C, strain NOP13, active compounds read low
[3] = locus YNL197C, strain WHI3, active compounds read low
[4] = locus YNL224C, strain SQS1, active compounds read low
[5] = locus YOR083W, strain WHI5 (second series), active compounds read low

SMILES: O=[N+]([O-])c1cccc2c(Br)[nH]nc12
- normalized growth (locus YAL021C, strain ccr4, active compounds read low): 0.955
- normalized growth (locus YAL026C, strain drs2, active compounds read low): 0.993
- normalized growth (locus YAL030W, strain snc1, active compounds read low): 0.984
- normalized growth (locus YBL061C, strain skt5, active compounds read low): 0.982
- normalized growth (locus YBR009C, strain hhf1, active compounds read low): 1.01
- normalized growth (locus YBR023C, strain chs3, active compounds read low): 0.992
- normalized growth (locus YBR171W, strain sec66, active compounds read low): 0.972
- normalized growth (locus YBR231C, strain swc5, active compounds read low): 0.997
- normalized growth (locus YBR279W, strain paf1, active compounds read low): 0.992
- normalized growth (locus YCL011C, strain gbp2, active compounds read low): 0.976
- normalized growth (locus YCL016C, strain dcc1, active compounds read low): 0.996
- normalized growth (locus YCL061C, strain MRC1, active compounds read low): 0.983
- normalized growth (locus YCL069W, strain vba3, active compounds read low): 0.972
- normalized growth (locus YCR088W, strain abp1, active compounds read low): 0.986
- normalized growth (locus YDL005C, strain med2, active compounds read low): 0.977
- normalized growth (locus YDL040C, strain nat1, active compounds read low): 0.99
- normalized growth (locus YDR001C, strain nth1, active compounds read low): 0.984
- normalized growth (locus YDR069C, strain doa4, active compounds read low): 0.965
- normalized growth (locus YDR137W, strain rgp1, active compounds read low): 0.942
- normalized growth (locus YDR150W, strain NUM1, active compounds read low): 0.961
- normalized growth (locus YDR159W, strain sac3, active compounds read low): 1.07
- normalized growth (locus YDR195W, strain ref2): 1.09
- normalized growth (locus YDR297W, strain sur2, active compounds read low): 0.977
- normalized growth (locus YDR334W, strain swr1, active compounds read low): 0.956
- normalized growth (locus YDR335W, strain msn5, active compounds read low): 0.975
- normalized growth (locus YDR392W, strain spt3, active compounds read low): 0.852
- normalized growth (locus YEL003W, strain gim4, active compounds read low): 0.978
- normalized growth (locus YEL037C, strain rad23, active compounds read low): 0.99
- normalized growth (locus YEL061C, strain CIN8 (second series), active compounds read low): 0.987
- normalized growth [1]: 0.975
- normalized growth (locus YER015W, strain faa2, active compounds read low): 0.973
- normalized growth (locus YER016W, strain bim1, active compounds read low): 0.998
- normalized growth (locus YER111C, strain swi4, active compounds read low): 0.998
- normalized growth (locus YER155C, strain BEM2 (second series), active compounds read low): 0.948
- normalized growth (locus YFR010W, strain ubp6, active compounds read low): 0.972
- normalized growth (locus YGL167C, strain pmr1, active compounds read low): 0.99
- normalized growth (locus YGL173C, strain kem1, active compounds read low): 0.983
- normalized growth (locus YGL227W, strain vid30, active compounds read low): 0.993
- normalized growth (locus YGL240W, strain doc1, active compounds read low): 0.996
- normalized growth (locus YGL253W, strain hxk2, active compounds read low): 0.988
- normalized growth (locus YHR013C, strain ard1, active compounds read low): 1.03
- normalized growth (locus YHR027C, strain rpn1, active compounds read low): 0.974
- normalized growth (locus YHR030C, strain SLT2, active compounds read low): 0.933
- normalized growth (locus YHR079C, strain IRE1, active compounds read low): 0.937
- normalized growth (locus YHR142W, strain chs7, active compounds read low): 0.901
- normalized growth (locus YJL092W, strain hpr5, active compounds read low): 0.969
- normalized growth (locus YJL095W, strain BCK1 (second series), active compounds read low): 0.977
- normalized growth (locus YJL095W, strain BCK1, active compounds read low): 0.911
- normalized growth (locus YJL115W, strain asf1, active compounds read low): 0.985
- normalized growth (locus YJL129C, strain trk1, active compounds read low): 0.988
- normalized growth (locus YJL154C, strain vps35, active compounds read low): 0.983
- normalized growth (locus YJL164C, strain tpk1, active compounds read low): 0.932
- normalized growth (locus YJL166W, strain qcr8, active compounds read low): 0.952
- normalized growth (locus YJL187C, strain SWE1, active compounds read low): 0.98
- normalized growth (locus YJR066W, strain TOR1, active compounds read low): 0.882
- normalized growth (locus YKL160W, strain elf1, active compounds read low): 0.916
- normalized growth (locus YKR026C, strain gcn3, active compounds read low): 0.988
- normalized growth (locus YKR091W, strain srl3, active compounds read low): 0.976
- normalized growth (locus YLL001W, strain dnm1, active compounds read low): 0.977
- normalized growth (locus YLL026W, active compounds read low): 0.98
- normalized growth (locus YLL041C, strain sdh2, active compounds read low): 0.976
- normalized growth (locus YLR027C, strain aat2, active compounds read low): 0.972
- normalized growth (locus YLR113W, strain HOG1, active compounds read low): 1.04
- normalized growth (locus YLR221C, strain rsa3, active compounds read low): 0.937
- normalized growth (locus YLR258W, strain gsy2, active compounds read low): 0.994
- normalized growth (locus YLR262C, strain YPT6 (second series), active compounds read low): 0.986
- normalized growth (locus YLR320W, strain mms22, active compounds read low): 0.99
- normalized growth (locus YLR342W, strain FKS1, active compounds read low): 0.987
- normalized growth (locus YLR357W, strain rsc2, active compounds read low): 1.02
- normalized growth (locus YLR370C, strain arc18, active compounds read low): 0.986
- normalized growth (locus YLR384C, strain iki3, active compounds read low): 0.987
- normalized growth (locus YML120C, strain ndi1, active compounds read low): 0.94
- normalized growth (locus YMR058W, strain fet3, active compounds read low): 0.942
- normalized growth (locus YMR125W, strain sto1, active compounds read low): 1.01
- normalized growth (locus YMR129W, active compounds read low): 0.99
- normalized growth (locus YMR205C, strain PFK2, active compounds read low): 1.05
- normalized growth (locus YMR231W, strain pep5, active compounds read low): 0.994
- normalized growth (locus YNL071W, strain lat1, active compounds read low): 0.982
- normalized growth [2]: 0.972
- normalized growth (locus YNL183C, strain NPR1, active compounds read low): 0.873
- normalized growth [3]: 1.01
- normalized growth (locus YNL209W, strain ssb2, active compounds read low): 0.973
- normalized growth [4]: 0.982
- normalized growth (locus YNL248C, strain rpa49, active compounds read low): 0.871 (active)
- normalized growth (locus YNL322C, strain KRE1 (second series), active compounds read low): 0.994
- normalized growth (locus YNR049C, strain mso1, active compounds read low): 0.977
- normalized growth (locus YOR001W, strain rrp6, active compounds read low): 0.928
- normalized growth (locus YOR070C, strain gyp1, active compounds read low): 0.984
- normalized growth (locus YOR080W, strain dia2, active compounds read low): 0.987
- normalized growth [5]: 0.991
- normalized growth (locus YOR083W, strain WHI5, active compounds read low): 0.881 (active)
- normalized growth (locus YOR106W, strain vam3, active compounds read low): 0.863 (active)
- normalized growth (locus YOR231W, strain MKK1, active compounds read low): 0.929
- normalized growth (locus YOR265W, strain rbl2, active compounds read low): 0.982
- normalized growth (locus YOR270C, strain vph1, active compounds read low): 0.804
- normalized growth (locus YOR290C, strain snf2, active compounds read low): 0.919
- normalized growth (locus YPL051W, strain arl3, active compounds read low): 0.899 (active)
- normalized growth (locus YPL078C, strain atp4, active compounds read low): 0.874 (active)
- normalized growth (locus YPL106C, strain sse1, active compounds read low): 0.979
- normalized growth (locus YPL240C, strain hsp82, active compounds read low): 0.979
- normalized growth (locus YPL256C, strain CLN2, active compounds read low): 0.97

SMILES: NS(=O)(=O)c1cccc2c1c([N+](=O)[O-])cc1nc(O)c(O)nc12
- normalized growth (locus YAL013W, strain DEP1, active compounds read low): 1
- normalized growth (locus YAL040C, strain CLN3, active compounds read low): 1.08
- normalized growth (locus YCL061C, strain MRC1 (second series), active compounds read low): 0.998
- normalized growth (locus YDR363W, strain ESC2, active compounds read low): 1.01
- normalized growth [1]: 0.999
- normalized growth (locus YGR078C, strain PAC10, active compounds read low): 0.995
- normalized growth (locus YMR307W, strain GAS1, active compounds read low): 0.997
- normalized growth [2]: 0.989
- normalized growth [3]: 1.01
- normalized growth [4]: 1
- normalized growth (locus YNL322C, strain KRE1, active compounds read low): 0.998
- normalized growth [5]: 1.01
- normalized growth (locus YPL055C, strain LGE1, active compounds read low): 1
